Counter-ions that a name gives are not always drawn.

In the assay the test system is Saccharomyces cerevisiae. As to the kind of experiment: fraction of cells in G1 phase (DNA content, flow cytometry); higher = more cells with unreplicated DNA (G1 delay). The conditions noted are these: temperature: 30 C; YPD; JTY2953 pdr5 snq2 (sensitized); drug added to: cultures diluted from stationary phase; 6-7 h. The essentials:
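Overnight cultures of sensitized JTY2953 were diluted 1∶200 into drug at a final 20 µg/ml and fixed after 6–7 h, and further runs treated dividing JTY2953 or BY4741, fixing them 6 h and 4.33 h later respectively. All growth used YPD at 30°C with S. cerevisiae and library drugs. After ethanol fixation and SYTOX Green staining, flow cytometry recorded 10,000 events. The G1 fraction equals the Dean-Jett-Fox G1 peak area over the G1 plus G2/M areas.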
On to `O=C(O)c1cc(-c2ccc(F)cc2F)ccc1O` [Diflunisal] (79.9349 µM), for which the “fraction of cells in G1 phase” value came to 0.512.
Turning to `CCCC(CCC)C(=O)O` [Valproic acid] (138.681 µM), the “fraction of cells in G1 phase” value amounted to 0.541.
Next, `Oc1ccc(C2CNCCc3c2cc(O)c(O)c3Cl)cc1` (stereo unspecified) [Fenoldopam mesylate] (65.41 µM): 0.533; `Clc1ccccc1CN1CCc2sccc2C1` [Ticlopidine HCl] (75.8175 µM): 0.505.
Turning to `CN(C)CCc1c[nH]c2ccc(C[C@H]3COC(=O)N3)cc12` [zolmitriptan] (65.9179 µM), the “fraction of cells in G1 phase” value amounted to 0.474.
`N=C(N)N/N=C/c1c(Cl)cccc1Cl` [Guanabenz acetate] (86.548 µM): the “fraction of cells in G1 phase” value was found to be 0.488.
Turning to `CC(C)[C@H](N)C(=O)OCCOCn1cnc2c(=O)nc(N)[nH]c21` [Valaciclovir] (61.6633 µM), the “fraction of cells in G1 phase” value turned out to be 0.465.
On to `CC(=O)O[C@]1(C(C)=O)CC[C@H]2[C@@H]3C=C(C)C4=CC(=O)CC[C@]4(C)[C@H]3CC[C@@]21C` [Megestrol acetate] (52.0129 µM), for which the “fraction of cells in G1 phase” value is 0.575.
To `CC(=O)O[C@H]1C[C@@H]2CC[C@@H]3[C@H](CC[C@@]4(C)[C@H]3C[C@H]([N+]3(C)CCCCC3)[C@@H]4OC(C)=O)[C@@]2(C)C[C@@H]1N1CCCCC1` [Vecuronium Br] (35.8523 µM) belongs 0.478; to `NC(N)=Nc1nc(CSCC/C(N)=N/S(N)(=O)=O)cs1` [Famotidine] (59.2687 µM), 0.499; to `NC[C@H]1O[C@H](O[C@H]2[C@H](O)[C@@H](O[C@H]3O[C@H](CO)[C@@H](O)[C@H](N)[C@H]3O)[C@H](N)C[C@@H]2N)[C@H](N)C[C@@H]1O` [Tobramycin (free base)] (42.7786 µM), 0.469.

The record behind these values is the supplement of paper PMC3342239.
